Inconclusive results are not listed. Activity calls are given as the source filed them. Unless noted, calls come from the whole dose curve.

This note sets out measurements from PubChem BioAssay (NCATS).

Assay [1] deals with Glucocorticoid receptor (Homo sapiens) (UniProt P04150). Nature of the assay: qHTS assay for small molecule agonists of glucocorticoid receptor signaling (AID 588532; active = well fitted curve in the direction sought with a large enough effect in the signal ratio, with a control signal flat; the % refers to the signal ratio;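 note: 100% = dexamethasone at 0.1 µM and 0% = DMSO only wells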). The following applies: HeLa MMTV-bla, beta-lactamase ratio, agonist, 18 h; stronger effect = higher value; percent of dexamethasone control, DMSO zero. The method, boiled down:
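Cells were plated and rested 3-5 h at 37 C, compounds were added in titration and incubated 18 h, then CCF4 substrate was loaded for 2 h at RT before reading blue/green fluorescence. EC50 came from Hill-equation fitting.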
Background: Quantitative high-throughput screening tests each substance at several concentrations.

For assay [2] the target is unchanged. Nature of the assay: qHTS assay for small molecule antagonists of glucocorticoid receptor signaling (AID 588533; active = well fitted inhibition curve with a large enough effect in the signal ratio, with a control signal flat, not every such curve was filed as active; the % refers to the signal ratio; note: % is set by controls: 0 for no effect and ±100 for the full control effect). The note with it: HeLa MMTV-bla, GRE beta-lactamase ratio, antagonist mode, 18 h; series mostly up to 76.8 µM. The method, boiled down:
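Antagonist-mode qHTS: compound titrations added to GRE-bla HeLa cells, then dexamethasone 2 nM final; 18 h, 37 C. CCF4 FRET fluorescence normalized to dexamethasone and DMSO; IC50 from Hill fit.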

A short description of assay [3]: qHTS assay for small molecule antagonists of peroxisome proliferator-activated receptor delta signaling (AID 588535; active = well fitted inhibition curve with a large enough effect in the signal ratio, with a control signal flat, not every such curve was filed as active; the % refers to the signal ratio;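 for max response: cells co-treated with a PPAR-delta agonist as stimulator during compound exposure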). The note with it: HEK293T PPARd-UAS-bla, beta-lactamase FRET ratio, 18 h; 460 nm channel. In short, it runs like this: (§1)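 Beta-lactamase reporter read-out (405 nm excitation, 460/530 nm emission) after CCF4 loading for 2 hrs at RT. HEK293T PPAR-delta-UAS-bla cells, 2% charcoal/dextran FBS, compounds for 18 hrs at 37 C. Hill fit gave IC50 and efficacy.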

Assay [4] concerns the target Peroxisome proliferator-activated receptor delta (Homo sapiens) (UniProt Q03181). The assay is described as above. The following applies: HEK293T PPARd-UAS-bla, beta-lactamase FRET ratio, 18 h; series mostly up to 76.7 µM. The method, boiled down:
as §1

The target of assay [5] is Peroxisome proliferator-activated receptor gamma (Homo sapiens) (UniProt P37231). The assay can be described thus: qHTS assay for small molecule agonists of peroxisome proliferator-activated receptor gamma signaling (AID 588536; active = well fitted curve in the direction sought with a large enough effect in the signal ratio, with a control signal flat, not every such curve was filed as active; the % refers to the signal ratio;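 note: 0% = DMSO basal wells and 100% = rosiglitazone at 2 µM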). The note with it: HEK293 PPARg-UAS-bla, beta-lactamase ratio, 16 h, percent of rosiglitazone response, DMSO as zero; series mostly up to 76.7 µM. The method, boiled down:
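Cells were plated and held 6–6.5 h at 37 C, then compounds were added as a titration series. After a further 16 h, CCF4 dye was loaded for 2 h at room temperature and emission at 460/530 nm recorded.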

In assay [6] the target is Vitamin D3 receptor (Homo sapiens) (UniProt P11473). The assay can be described thus: qHTS assay for small molecule antagonists of vitamin D receptor signaling (AID 588541).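 Note: receptor activated by calcitriol during compound treatment; % is set by controls: 0 for no effect and ±100 for the full control effect.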 The note with it: HEK293T VDR-UAS-bla, beta-lactamase ratio, antagonist mode; series mostly up to 76.7 µM. The method, boiled down:
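VDR-UAS-bla HEK293T cells in 2% charcoal-stripped FBS were stimulated with 1-alpha,25-dihydroxyvitamin D3 (3 nM final) plus compound for 16 h at 37 C. The beta-lactamase CCF4 readout was normalized to 50 nM agonist and DMSO, and Hill fits gave IC50.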

The target is the same in assay [7]. Nature of the assay: qHTS assay for small molecule agonists of vitamin D receptor signaling (AID 588543).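 Note: 0% = DMSO basal and 100% = reference agonist control.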 The note with it: HEK293T VDR-UAS-bla, beta-lactamase ratio, 16 h; series mostly up to 76.8 µM. In short, it runs like this: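 Reporter cells (HEK293T, VDR-UAS-bla) were seeded in medium with 2% charcoal-stripped serum and incubated 5 h, then compounds in concentration series were added for 16 h at 37 °C. Stimulation was scaled between DMSO basal and 50 nM 1α,25-dihydroxyvitamin D3.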

A short description of assay [8]: qHTS assay for small molecule agonists of retinoid X receptor alpha signaling (AID 588544).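 For activation: 0% = DMSO basal wells and 100% = reference agonist.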 The note with it: HEK293T RXRa-UAS-bla, beta-lactamase reporter, 18 h; 530 nm emission.
In assay [9] the target is Retinoic acid receptor RXR-alpha (Homo sapiens) (UniProt P19793). The assay is described as above. The following applies: HEK293T RXRa-UAS-bla, beta-lactamase reporter, 18 h; series mostly up to 76.7 µM.
Chain of Retinoic acid receptor RXR-alpha (Homo sapiens) (P19793 whole entry, looked up): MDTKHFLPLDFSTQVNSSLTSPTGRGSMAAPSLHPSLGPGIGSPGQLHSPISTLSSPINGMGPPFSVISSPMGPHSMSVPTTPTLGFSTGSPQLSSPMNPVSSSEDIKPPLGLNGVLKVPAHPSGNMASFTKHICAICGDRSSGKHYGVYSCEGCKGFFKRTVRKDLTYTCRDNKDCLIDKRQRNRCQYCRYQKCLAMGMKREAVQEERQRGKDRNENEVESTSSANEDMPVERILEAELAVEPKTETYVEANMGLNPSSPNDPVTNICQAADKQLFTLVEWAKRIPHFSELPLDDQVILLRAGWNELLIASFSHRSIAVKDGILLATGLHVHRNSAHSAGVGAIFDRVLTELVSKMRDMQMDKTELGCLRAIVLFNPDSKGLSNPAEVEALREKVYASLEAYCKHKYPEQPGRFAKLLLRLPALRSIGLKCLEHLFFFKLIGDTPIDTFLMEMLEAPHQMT
A short description of assay [10]: qHTS assay for small molecule antagonists of retinoid X receptor alpha signaling (AID 588546; active = well fitted inhibition curve with a large enough effect in the signal ratio, with a control signal flat, not every such curve was filed as active; the % refers to the signal ratio;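 note: cells stimulated with 9-cis-retinoic acid as agonist; % is set by controls: 0 for no effect and ±100 for the full control effect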). The note with it: HEK293T RXRa-UAS-bla, beta-lactamase ratio, antagonist mode; measured here: W530 green channel, cytotoxicity proxy. In short, it runs like this:
(§2)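 Beta-lactamase reporter inhibition, read as CCF4 fluorescence ratio (ex 405, em 460/530 nm) after 2 h at RT. HEK293T UAS-bla cells, 2500/well, were stimulated with 9-cis-RA at 500 or 100 nM final alongside test compound for 18 h at 37 C.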

The target in assay [11] is Retinoic acid receptor RXR-alpha (Homo sapiens) (UniProt P19793). Described as above. The note with it: HEK293T RXRa-UAS-bla, beta-lactamase ratio, antagonist mode. The method, boiled down:
as §2

Assay [12] concerns the target Voltage-gated inwardly rectifying potassium channel KCNH2 (Homo sapiens) (UniProt Q12809). The assay can be described thus: qHTS Assay for Small Molecule Inhibitors of the Human hERG Channel Activity (AID 588834; active = well fitted inhibition curve with a large enough effect;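 note: top concentration of the series differs between compounds; % is set by controls: 0 for no effect and ±100 for the full control effect; lower thallium flux fluorescence means stronger hERG block; nearly all actives have a fitted effect of over 50% in size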). The note with it: U2OS BacMam hERG, FluxOR thallium flux fluorescence; series mostly up to 92.2 µM. The method, boiled down:
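Step 1: BacMam hERG transduction of U2OS, 4 hrs RT. Step 2: overnight 37 °C, plate 2000 cells/well, 4 hr. Step 3: FluxOR load, compound 10 min, stimulate, read fluorescence.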

Assay [13] in a line: qHTS assay for small molecule agonists of the antioxidant response element (ARE) signaling pathway (AID 651741; active = well fitted activation curve with a large enough effect in the signal ratio; the % refers to the signal ratio; note: % of control where 0% means no effect). The note with it: HepG2 ARE-bla reporter, beta-lactamase FRET ratio, 16 h; series mostly up to 96 µM. In short, it runs like this: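 HepG2 ARE-bla reporter cells, 2,000/well; 5 h settle at 37 C/5% CO2; compound pin transfer (23 nL, DMSO); 16 h at 37 C; LiveBLAzer B/G FRET substrate, 2 h RT; fluorescence intensity read.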

Assay [14] is described as follows: qHTS assay for small molecule activators of the p53 signaling pathway (AID 651743; active = well fitted activation curve with a large enough effect in the signal ratio, not every such curve was filed as active; the % refers to the signal ratio; note: % of control where 0% means no effect). The note with it: HCT-116 p53RE-bla, beta-lactamase FRET ratio, 16 h; stronger effect = higher value. The method, boiled down: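 Reporter: beta-lactamase driven by p53 response elements, stably integrated in HCT-116 cells. Cells seeded at 4,000/well, 5 h preincubation, compound (DMSO) 16 h at 37 C; B/G FRET substrate 2 h RT; fluorescence intensity read.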

The nature of assay [15]: qHTS assay for small molecule activators of the nuclear factor-kappa B (NF-kB) signaling pathway (AID 651749; active = well fitted activation curve with a large enough effect in the signal ratio; the % refers to the signal ratio; note: % of control where 0% means no effect). The note with it: NF-kB-bla ME-180 cells, beta-lactamase FRET ratio, 16 h; stronger effect = higher value. The method, boiled down:
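NF-kB-bla ME-180 cells, 2,000/well; 23 nL compound or DMSO pinned; 16 hr, 37C/5% CO2; beta-lactamase FRET read-out.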

Assay [16] concerns the target Thyroid hormone receptor beta (Homo sapiens) (UniProt P10828). The assay can be described thus: qHTS assay for small molecule agonists of thyroid hormone receptor beta signaling (AID 588545). The note with it: TR-UAS-bla GripTite HEK 293, beta-lactamase ratio, agonist mode, 18 h, percent of T3 response, DMSO as zero; series mostly up to 76.7 µM. The method, boiled down: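 Agonist activity was read as beta-lactamase CCF4 fluorescence (405 ex, 460/530 em), scaled between DMSO (0%) and 10 nM T3 (100%), then Hill-fitted for EC50 and efficacy. HEK 293 TR-UAS-bla cells in 2% charcoal/dextran FBS medium were exposed 18 h at 37 C.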

Assay [17] shares this target. The assay can be described thus: qHTS assay for small molecule antagonists of thyroid hormone receptor beta signaling (AID 588547; active = well fitted inhibition curve with a large enough effect in the signal ratio, with a control signal flat, not every such curve was filed as active; the % refers to the signal ratio;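 note: cells stimulated with 0.4 nM T3 agonist during compound exposure; % is set by controls: 0 for no effect and ±100 for the full control effect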). The note with it: TR-UAS-bla HEK293, beta-lactamase ratio, antagonist mode, 18 h. In short, it runs like this: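 TR-UAS-bla GripTite HEK293 cells in 2% charcoal/dextran FBS medium; compounds 0.59 nM to 92 uM with T3 at 0.4nM final, 18 h at 37 C. Beta-lactamase read by CCF4 fluorescence (460/530 nm); Hill fits gave IC50 and efficacy.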

The target in assay [18] is Peroxisome proliferator-activated receptor gamma (Homo sapiens) (UniProt P37231). The assay can be described thus: qHTS assay for small molecule antagonists of peroxisome proliferator-activated receptor gamma signaling (AID 588537; active = well fitted inhibition curve with a large enough effect in the signal ratio, with a control signal flat, not every such curve was filed as active; the % refers to the signal ratio;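 note: reporter cells co-stimulated with 50 nM rosiglitazone agonist during compound treatment; % of control where 0% means no effect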). The note with it: HEK293 PPARg-UAS-bla, beta-lactamase ratio, antagonist mode; series mostly up to 76.8 µM. The method, boiled down:
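Read-out: CCF4 fluorescence (ex 405, em 460/530 nm) after 2 h at RT. Cells were HEK293 carrying a UAS-bla reporter and treated 16 h at 37 C with compound plus rosiglitazone (50 nM final). Normalized to rosiglitazone and DMSO.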

Chain of Vitamin D3 receptor (Homo sapiens) (P11473 whole entry, looked up): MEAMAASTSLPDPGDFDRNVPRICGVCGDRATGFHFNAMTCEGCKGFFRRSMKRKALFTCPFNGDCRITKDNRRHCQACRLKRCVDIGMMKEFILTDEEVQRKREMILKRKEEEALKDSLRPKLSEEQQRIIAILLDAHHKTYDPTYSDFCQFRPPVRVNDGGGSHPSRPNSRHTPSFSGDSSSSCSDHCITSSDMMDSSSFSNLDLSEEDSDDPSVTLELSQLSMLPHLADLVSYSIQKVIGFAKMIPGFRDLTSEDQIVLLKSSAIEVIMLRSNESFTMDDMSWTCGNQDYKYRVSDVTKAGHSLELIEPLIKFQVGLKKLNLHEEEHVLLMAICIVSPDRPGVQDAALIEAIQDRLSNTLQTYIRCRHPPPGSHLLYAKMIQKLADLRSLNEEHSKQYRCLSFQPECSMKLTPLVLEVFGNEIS
Chain of Glucocorticoid receptor (Homo sapiens) (P04150 whole entry, looked up): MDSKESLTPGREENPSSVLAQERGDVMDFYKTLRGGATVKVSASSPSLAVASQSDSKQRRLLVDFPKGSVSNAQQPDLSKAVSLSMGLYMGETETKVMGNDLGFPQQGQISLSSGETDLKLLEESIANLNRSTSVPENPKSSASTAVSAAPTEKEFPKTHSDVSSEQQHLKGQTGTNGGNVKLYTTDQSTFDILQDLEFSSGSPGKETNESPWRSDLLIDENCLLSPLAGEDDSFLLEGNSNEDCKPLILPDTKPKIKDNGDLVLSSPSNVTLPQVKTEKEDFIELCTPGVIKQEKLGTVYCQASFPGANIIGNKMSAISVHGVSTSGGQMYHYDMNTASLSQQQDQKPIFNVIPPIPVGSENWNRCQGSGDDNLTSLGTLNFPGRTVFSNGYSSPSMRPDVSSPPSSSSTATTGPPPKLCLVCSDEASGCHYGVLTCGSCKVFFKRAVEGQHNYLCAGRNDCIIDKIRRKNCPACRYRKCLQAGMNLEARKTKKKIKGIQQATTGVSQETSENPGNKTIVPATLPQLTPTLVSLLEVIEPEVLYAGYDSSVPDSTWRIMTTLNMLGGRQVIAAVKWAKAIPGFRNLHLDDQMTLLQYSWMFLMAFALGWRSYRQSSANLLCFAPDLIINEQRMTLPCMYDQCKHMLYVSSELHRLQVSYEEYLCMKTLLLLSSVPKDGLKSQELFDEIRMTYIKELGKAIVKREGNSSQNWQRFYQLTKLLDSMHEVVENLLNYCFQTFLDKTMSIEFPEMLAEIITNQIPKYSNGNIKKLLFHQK
Chain of Thyroid hormone receptor beta (Homo sapiens) (P10828 whole entry, looked up): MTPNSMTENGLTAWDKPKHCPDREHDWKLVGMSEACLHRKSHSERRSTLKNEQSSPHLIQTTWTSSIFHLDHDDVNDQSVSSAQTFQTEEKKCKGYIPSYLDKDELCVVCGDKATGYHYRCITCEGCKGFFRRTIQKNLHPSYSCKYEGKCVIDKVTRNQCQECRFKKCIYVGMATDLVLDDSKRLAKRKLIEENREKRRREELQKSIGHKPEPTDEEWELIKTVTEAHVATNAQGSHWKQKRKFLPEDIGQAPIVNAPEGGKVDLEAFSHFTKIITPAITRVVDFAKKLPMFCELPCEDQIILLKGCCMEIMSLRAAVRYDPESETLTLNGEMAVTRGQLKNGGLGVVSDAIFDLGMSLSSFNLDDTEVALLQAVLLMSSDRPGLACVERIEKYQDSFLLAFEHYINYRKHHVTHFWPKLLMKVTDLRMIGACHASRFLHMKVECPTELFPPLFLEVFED
Chain of Peroxisome proliferator-activated receptor gamma (Homo sapiens) (P37231 whole entry, looked up): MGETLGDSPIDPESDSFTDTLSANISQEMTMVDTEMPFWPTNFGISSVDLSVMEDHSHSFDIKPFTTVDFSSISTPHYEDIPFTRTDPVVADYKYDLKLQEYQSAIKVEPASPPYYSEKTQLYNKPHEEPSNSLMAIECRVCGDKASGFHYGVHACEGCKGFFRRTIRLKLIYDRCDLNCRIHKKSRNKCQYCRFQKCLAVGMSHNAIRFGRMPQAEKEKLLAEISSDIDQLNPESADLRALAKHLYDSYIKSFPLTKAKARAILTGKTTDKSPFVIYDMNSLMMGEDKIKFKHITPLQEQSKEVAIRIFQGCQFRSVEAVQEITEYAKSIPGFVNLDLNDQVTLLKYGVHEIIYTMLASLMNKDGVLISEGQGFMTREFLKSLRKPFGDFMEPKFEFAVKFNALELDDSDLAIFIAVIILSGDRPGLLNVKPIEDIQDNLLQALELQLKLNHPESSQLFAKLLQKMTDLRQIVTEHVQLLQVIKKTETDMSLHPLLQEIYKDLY
Chain of Peroxisome proliferator-activated receptor delta (Homo sapiens) (Q03181 whole entry, looked up): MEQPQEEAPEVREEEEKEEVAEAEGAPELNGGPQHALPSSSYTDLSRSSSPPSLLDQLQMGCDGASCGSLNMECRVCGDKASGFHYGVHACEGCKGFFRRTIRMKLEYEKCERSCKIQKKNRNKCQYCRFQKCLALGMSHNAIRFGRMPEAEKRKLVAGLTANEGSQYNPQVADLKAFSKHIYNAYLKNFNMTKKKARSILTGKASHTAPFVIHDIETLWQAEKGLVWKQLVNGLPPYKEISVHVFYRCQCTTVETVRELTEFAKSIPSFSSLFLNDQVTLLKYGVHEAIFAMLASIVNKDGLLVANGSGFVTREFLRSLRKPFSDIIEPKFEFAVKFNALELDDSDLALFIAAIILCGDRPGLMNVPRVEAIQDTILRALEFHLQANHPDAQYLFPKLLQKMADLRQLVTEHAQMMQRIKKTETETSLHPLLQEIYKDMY
Chain of Voltage-gated inwardly rectifying potassium channel KCNH2 (Homo sapiens) (Q12809 whole entry, looked up): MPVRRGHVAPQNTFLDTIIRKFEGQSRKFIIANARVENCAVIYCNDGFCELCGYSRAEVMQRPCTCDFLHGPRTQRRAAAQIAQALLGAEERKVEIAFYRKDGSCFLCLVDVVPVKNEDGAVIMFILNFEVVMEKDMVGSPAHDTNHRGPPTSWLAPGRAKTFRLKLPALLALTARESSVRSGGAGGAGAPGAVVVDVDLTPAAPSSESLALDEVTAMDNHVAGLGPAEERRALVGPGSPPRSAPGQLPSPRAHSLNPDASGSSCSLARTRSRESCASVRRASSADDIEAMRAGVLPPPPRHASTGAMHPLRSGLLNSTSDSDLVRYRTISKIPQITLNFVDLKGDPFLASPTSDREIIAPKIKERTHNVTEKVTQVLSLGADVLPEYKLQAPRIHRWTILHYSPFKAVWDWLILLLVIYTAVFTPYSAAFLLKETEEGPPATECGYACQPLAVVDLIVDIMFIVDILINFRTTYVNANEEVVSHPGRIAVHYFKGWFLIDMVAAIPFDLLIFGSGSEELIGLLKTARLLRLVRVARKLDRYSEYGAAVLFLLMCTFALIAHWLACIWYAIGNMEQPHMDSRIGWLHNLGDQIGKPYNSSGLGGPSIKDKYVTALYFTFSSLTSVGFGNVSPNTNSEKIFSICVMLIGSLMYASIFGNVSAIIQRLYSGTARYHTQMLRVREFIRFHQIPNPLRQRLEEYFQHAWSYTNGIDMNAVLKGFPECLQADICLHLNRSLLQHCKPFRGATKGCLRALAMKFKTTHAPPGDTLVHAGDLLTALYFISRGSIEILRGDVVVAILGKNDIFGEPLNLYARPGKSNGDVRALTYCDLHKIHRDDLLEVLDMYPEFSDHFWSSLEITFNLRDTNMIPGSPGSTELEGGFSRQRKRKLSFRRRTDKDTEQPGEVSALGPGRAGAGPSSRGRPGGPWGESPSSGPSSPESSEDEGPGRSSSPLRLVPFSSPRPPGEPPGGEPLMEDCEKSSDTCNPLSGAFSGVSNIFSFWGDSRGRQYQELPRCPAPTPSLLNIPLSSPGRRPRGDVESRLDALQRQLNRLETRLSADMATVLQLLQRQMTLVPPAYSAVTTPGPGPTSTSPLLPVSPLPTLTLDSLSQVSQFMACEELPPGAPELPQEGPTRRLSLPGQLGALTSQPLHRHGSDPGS

For the compound `CSCCC=O`, the activation in assay [1] was -3.21% (inactive); in [14] it was -3.46% (inactive); in [15] it was 0.77% (inactive). Besides, the result in assay [2], in [5], in [6], in assay [7] and in assay [9] was inactive. The max response in [3] was -13.1%; in assay [8] it was -12.2%; in [10], -2.47%; in [11], 16.4% (inactive). Besides, the Potency entry in assay [4], in assay [12] and in assay [13] was “inactive” in each case.
Regarding `CCc1ccccc1`, the activation in assay [1] was -5.09% (inactive); in [15], -1.59% (inactive). For the same compound, the result in [2], in assay [5], in [6], in assay [7] and in assay [9] was inactive. Further, the max response in assay [3] is 15%; in [8], 10.6%; in [10], 3.87%; in assay [11] it was 1.68% (inactive). Also, the Potency entry in assay [4] was “inactive”.
Take `COc1ccc(OC)cc1`: the activation in assay [1] was -0.922% (inactive); in assay [14] it was 1.53% (inactive); in assay [15], -2.07% (inactive). For the same compound, the outcome in assay [2], in assay [5], in assay [6], in assay [7] and in assay [9] was inactive. In addition, the max response in assay [3] is -6.1%; in [8], -11%; in [10] it was -6.6%; in assay [11], 0.277% (inactive). Also, the Potency entry in assay [4] and in assay [12] was “inactive” throughout.
With `O=C(Cl)c1cccc([N+](=O)[O-])c1`, the results for the activation in assay [1] and in assay [15] were 3.39% (inactive) and -0.912% (inactive), respectively. Also, the result in [2], in assay [5], in assay [6], in assay [7], in [9] and in [16] was inactive. The max response in [3] was 33.5%; in assay [8], 14.1%; in [10] it was 0.426%; in assay [11], 24.8% (inactive). Moreover, the Potency entry in [4], in assay [12] and in assay [13] was “inactive” each time. Also, in assay [17], the activity change % (negative = inhibition) is 5.89% (inactive).
Turning to `O=c1[nH][nH]c(=O)c2cc([N+](=O)[O-])ccc12`, the activation was 0.885% (inactive) in [1], -3.95% (inactive) in [14] and 0.392% (inactive) in [15]. Further, the result in assay [2], in [5], in assay [18], in [6], in assay [7] and in assay [9] was inactive. For the same compound, the outcome in assay [16] was inactive. Also, the max response is 10.6% in assay [3], -1.84% in assay [8], -8.03% in [10] and 10.6% (inactive) in [11]. For the same compound, the Potency result in assay [4], in assay [12] and in assay [13] was “inactive” in each case. In assay [17], the activity change % (negative = inhibition) is 15.8% (inactive).
On to `Cc1cc(C)cc([N+](=O)[O-])c1`, for which the activation is -8.13% (inactive) in [1], -0.0084% (inactive) in assay [14] and 0.968% (inactive) in [15]. Besides, the outcome in assay [2], in assay [5], in [6], in [7], in [9] and in assay [16] was inactive. The max response was -43.4% in assay [3], 8.04% in assay [8], 5.59% in assay [10] and 4.7% (inactive) in assay [11]. Besides, the Potency result in assay [4], in assay [12] and in [13] was “inactive” throughout.
As for `C1CCC2OC2C1` (stereo not given), the activation in [1] is -6.07% (inactive). Moreover, the outcome in [2], in [5], in [6], in assay [7], in [9] and in assay [16] was inactive. Also, the max response in [3] was 38.4%; in assay [8], 6.92%; in assay [10] it was -13.8%; in assay [11] it was 6.91% (inactive). Besides, the Potency entry in [4] and in [13] was “inactive” throughout. In addition, in assay [17], the activity change % (negative = inhibition) was 14.7% (inactive).
